Screens deposited in PubChem BioAssay by Broad Institute.
FadD28 FP inh – M. tuberculosis FadD28 bisubstrate binding inhibition; FadD28 bisubstrate probe binding, fluorescence polarization; inhibition, % at 12.5 µM; 0.22% of 360,000 active; AID 588549; in the data active = inhibition above about 8.5%, passing the limit was not always enough
Y pestis TopoI – Y. pestis Topo-I inhibition via cleavage products; Y. pestis Topo-I cleavage product accumulation, plate reader; activity, % at 10 µM; 0.064% of 360,000 active; AID 504884; in the data active = activity above about 50%, passing the limit was not always enough
Vc quorum ag – induces V. cholerae light production without autoinducers. V. cholerae BH1578 lux reporter, luminescence, 6 h. 0.16% of 350,000 active. activation, % at 18.7 µM; in the data active = activation mostly above about 9.7%, no sharp cut-off
TcdB GH inh – blocks C. difficile toxin B glycohydrolase activity; inhibition, % at 9.99 µM; TcdB glycohydrolase enzymatic assay, plate reader; 0.24% of 350,000 active; AID 652162; in the data active = inhibition above about 10%
Target sequence (P18177 whole entry, looked up): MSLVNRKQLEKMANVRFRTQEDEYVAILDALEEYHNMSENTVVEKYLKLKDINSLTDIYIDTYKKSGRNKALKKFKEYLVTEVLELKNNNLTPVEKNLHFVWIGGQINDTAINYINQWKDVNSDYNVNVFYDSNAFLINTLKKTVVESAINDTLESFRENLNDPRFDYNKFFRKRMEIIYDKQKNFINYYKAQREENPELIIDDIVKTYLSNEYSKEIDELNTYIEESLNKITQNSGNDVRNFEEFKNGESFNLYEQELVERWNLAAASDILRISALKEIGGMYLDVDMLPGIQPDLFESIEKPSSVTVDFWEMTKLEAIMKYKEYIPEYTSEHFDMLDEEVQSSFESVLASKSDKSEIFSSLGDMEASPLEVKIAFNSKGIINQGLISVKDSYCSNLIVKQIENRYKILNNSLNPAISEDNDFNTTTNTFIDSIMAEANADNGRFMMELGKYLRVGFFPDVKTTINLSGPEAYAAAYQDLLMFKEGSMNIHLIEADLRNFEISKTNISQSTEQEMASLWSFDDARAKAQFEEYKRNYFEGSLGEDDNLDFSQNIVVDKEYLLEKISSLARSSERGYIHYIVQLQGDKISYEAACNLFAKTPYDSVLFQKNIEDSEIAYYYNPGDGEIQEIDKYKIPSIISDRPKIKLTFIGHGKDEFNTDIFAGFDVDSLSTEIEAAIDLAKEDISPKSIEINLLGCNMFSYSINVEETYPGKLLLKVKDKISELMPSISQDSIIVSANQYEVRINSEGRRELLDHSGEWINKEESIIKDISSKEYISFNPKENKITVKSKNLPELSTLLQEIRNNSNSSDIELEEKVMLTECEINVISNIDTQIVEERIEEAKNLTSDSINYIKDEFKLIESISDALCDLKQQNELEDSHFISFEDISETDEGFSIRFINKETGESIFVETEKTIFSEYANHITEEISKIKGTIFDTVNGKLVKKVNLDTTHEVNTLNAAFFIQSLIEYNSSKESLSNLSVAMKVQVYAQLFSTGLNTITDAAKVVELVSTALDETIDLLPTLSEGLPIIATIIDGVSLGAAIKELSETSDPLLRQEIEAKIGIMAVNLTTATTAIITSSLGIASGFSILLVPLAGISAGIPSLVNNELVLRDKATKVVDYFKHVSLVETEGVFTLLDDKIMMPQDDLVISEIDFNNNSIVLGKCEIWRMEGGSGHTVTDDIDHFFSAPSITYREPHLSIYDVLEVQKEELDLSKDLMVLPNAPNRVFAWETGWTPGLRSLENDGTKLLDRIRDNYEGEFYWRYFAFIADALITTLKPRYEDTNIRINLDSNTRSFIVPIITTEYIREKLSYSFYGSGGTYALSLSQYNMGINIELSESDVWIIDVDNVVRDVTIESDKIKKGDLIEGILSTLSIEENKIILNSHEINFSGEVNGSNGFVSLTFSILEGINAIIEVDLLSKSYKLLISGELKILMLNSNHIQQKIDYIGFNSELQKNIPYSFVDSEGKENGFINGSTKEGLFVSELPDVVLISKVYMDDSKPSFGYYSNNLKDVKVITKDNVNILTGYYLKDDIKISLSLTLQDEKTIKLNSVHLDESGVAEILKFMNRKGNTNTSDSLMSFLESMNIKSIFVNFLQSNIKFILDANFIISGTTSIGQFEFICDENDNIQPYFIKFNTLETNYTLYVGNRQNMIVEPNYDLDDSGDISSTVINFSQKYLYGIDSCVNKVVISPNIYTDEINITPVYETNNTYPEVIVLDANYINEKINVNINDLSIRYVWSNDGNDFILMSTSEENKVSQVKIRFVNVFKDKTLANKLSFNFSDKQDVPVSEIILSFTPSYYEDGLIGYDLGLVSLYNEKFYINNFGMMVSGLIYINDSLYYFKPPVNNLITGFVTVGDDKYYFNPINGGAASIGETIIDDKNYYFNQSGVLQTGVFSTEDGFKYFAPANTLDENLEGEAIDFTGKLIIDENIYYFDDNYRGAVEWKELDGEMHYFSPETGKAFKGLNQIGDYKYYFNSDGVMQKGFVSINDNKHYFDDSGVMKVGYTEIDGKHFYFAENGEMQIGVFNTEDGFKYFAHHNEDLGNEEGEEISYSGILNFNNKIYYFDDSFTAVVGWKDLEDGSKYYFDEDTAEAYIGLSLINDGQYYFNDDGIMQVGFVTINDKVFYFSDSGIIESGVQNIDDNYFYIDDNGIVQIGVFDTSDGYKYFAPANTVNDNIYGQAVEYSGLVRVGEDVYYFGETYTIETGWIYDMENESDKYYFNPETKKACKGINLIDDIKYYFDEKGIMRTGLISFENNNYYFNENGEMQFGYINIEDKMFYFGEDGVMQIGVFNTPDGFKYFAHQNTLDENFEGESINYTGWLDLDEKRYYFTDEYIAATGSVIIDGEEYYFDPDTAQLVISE
BioA inh – BioA (M. tuberculosis) enzyme inhibition | inhibition, % at 9.99 µM | purified M. tuberculosis BioA enzyme, plate reader | 0.096% of 360,000 active; in the data active = inhibition above about 40%
Starred values were filed as active, the others as inactive; i = inactive; ? = inconclusive; · = not tested or not shown. Hits are enriched below; roughly 0.61% of the tested compounds scored in any of these assays.

SMILES	FadD28 FP inh	Y pestis TopoI	Vc quorum ag	TcdB GH inh	BioA inh
C[C@@H]1CN([C@H](C)CO)C(=O)c2cc(NS(=O)(=O)c3cccs3)ccc2O[C@@H](C)CCCCO[C@@H]1CN(C)S(C)(=O)=O	·	·	·	0	·
CCOC(=O)/C(=N/Nc1ccc(Br)cc1)N1CC(C)OC(C)C1 (stereo not given)	-1	10	·	34*	·
Cc1ccc(S(=O)(=O)/N=c2\sccn2C)cc1	0	3	46*	·	-1
C(=C\c1ccc(C2[C@@H]3CN(Cc4cccnc4)C[C@H]2N3)cc1)/c1ccccc1 (stereo not given in full)	·	·	·	0	·
CCOC(=O)C1CCN(C(=O)Nc2ccc3nccnc3c2)CC1	-4	-4	i	·	1
COc1cc(-c2ccc(Nc3ccccc3C(=O)O)c(OC)c2)ccc1Nc1ccccc1C(=O)O	78*	-22	i	-2	2
COc1cccc(C(=O)Nc2ccc3c(c2)C(=O)N(C)[C@H]2CC[C@@H](CC(=O)NCC4CC4)O[C@@H]2CO3)c1	·	·	·	0	1
CCC(=O)Nc1ccc2c(c1)OC[C@@H](C)N(C(=O)Cc1cccnc1)C[C@@H](C)[C@@H](OC)CN(C)C2=O	·	·	·	0	8
COc1ccc(Cc2c(-c3ccc(C)cc3)nc3c(C)cc(Br)cn23)c(C)c1	-1	·	·	-5	0
C#CCN(C[C@@H](CC(C)C)NC(=O)OC(C)(C)C)S(=O)(=O)c1ccc(Br)cc1F	-1	53*	-1	1	0
CC1(C)CC(=O)C=C(Nc2ccc(O)cc2)C1	-2	-1	i	25*	1
CC(=O)NC(c1ccccc1)c1cc(Cl)c2cccnc2c1O (stereo not given)	-3	-15	0	1	-2
COc1ccc(C(NC(=O)c2cc(OC)ccc2OC)c2ccccc2)cc1 (stereo not given)	-2	50*	i	1	0
CN(C)c1ccc2c(c1)[C@H]1C[C@H](CC(=O)NCC3CC3)O[C@H](CO)[C@H]1O2	·	·	·	-39	-3
CCCc1nn(C)c2c(=O)[nH]c(-c3cc(S(=O)(=O)N(CCO)CCO)ccc3OCC)nc12	-1	-6	-2	0	·
O=C(C1CCCC1)N1CCCCN2[C@H](CO)[C@H](c3ccc(C#CC4(O)CCCC4)cc3)[C@H]2C1	·	·	·	-2	-4
COc1ccc(S(=O)(=O)Nc2cccc3c2O[C@H](CN(C)S(=O)(=O)c2ccc(OC)cc2)[C@@H](C)CN([C@@H](C)CO)C3=O)cc1	·	·	·	-1	·
C[C@@H]1CN([C@H](C)CO)C(=O)c2cc(-c3cccnc3)cnc2O[C@@H]1CN(C)C(=O)Cc1cccnc1	·	·	·	0	-2
COc1ccc2[nH]c(=O)c(CN(C(=O)c3cccnc3)c3cccc(C)c3)cc2c1	-3	13	0	0	-2
CCC(=O)c1ccc(OCC(=O)Nc2cccc(S(=O)(=O)N3CCCCCC3)c2)cc1	13*	14	1	0	1
O=S(=O)(Nc1ccc(O)cc1)c1cccc2cccnc12	0	3	0	11*	-1
CC(C)(C)N1C(=O)c2ccc(C(=O)Nc3ccc(O)cc3)cc2C1=O	-3	10	i	22*	5
O=C(NC(=S)Nc1cc([N+](=O)[O-])ccc1O)c1ccc2c(c1)OCO2	13*	-4	-8	2	0
Cc1cc(C(=O)CSc2nnnn2-c2ccccc2)c(C)n1-c1ccc2c(c1)OCO2	-2	18	0	11*	·
Cc1ccc(CNC(=O)CSc2c3c(nc4cc(Cl)ccc24)CCCC3)o1	-3	0	26*	·	0
SMILES	FadD28 FP inh	Y pestis TopoI	Vc quorum ag	TcdB GH inh	BioA inh
O=C(C[C@H]1C[C@H]2c3cc(NC(=O)NC4CCCCC4)ccc3O[C@H]2[C@@H](CO)O1)NCCc1ccccc1	·	·	·	1	·
COc1ccc2c3c(n(C)c2c1)[C@@H](CO)N(C(=O)Nc1ccc(F)cc1)CC31CCN(C(=O)c2ccccc2F)CC1	·	·	·	0	·
Cc1cccc(/C=N/n2c(C3CCCCC3)n[nH]c2=S)c1	11*	10	1	0	2
COc1ccc(C(=O)Nc2cc(Cl)ccc2C(=O)O)cc1	-15	-4	0	29*	·
C/C=C/c1ccc([C@H]2[C@@H](CO)N(C(=O)NC(C)C)[C@H]2CN(C)C(=O)CC)cc1	·	·	·	·	0
O=C(C[C@@H]1C[C@@H]2c3cc(NC(=O)Nc4ccccc4)ccc3O[C@@H]2[C@H](CO)O1)NCc1ccccc1	·	·	·	4	-2
CCOC(=O)N1CCN(c2cc(NCCC(=O)O)c3c4c(onc24)-c2ccccc2C3=O)CC1	15*	?	i	·	-76
O=C(N/N=C/c1ccc(O)cc1)NC12CC3CC(CC(C3)C1)C2	2	-3	i	19*	1
CC(=O)Oc1cccc(N2C(=O)C3CC=CCC3C2=O)c1 (stereo not given)	-2	1	-2	·	-2
COCC#Cc1ccc2c(c1)O[C@H](CN(C)C(=O)CC1CC1)[C@@H](C)CN([C@H](C)CO)S2(=O)=O	·	·	·	12*	-1
Cc1ccc(S(=O)(=O)Nc2ccccn2)c(C)c1	-3	9	1	2	-1
C/C(=N\NC(=O)c1ccc(O)cc1)c1ccc(N2CCOCC2)cc1	-1	14	0	-1	·
CCCn1c(O)c(N=NC(=O)CNC(=O)/C=C/c2ccc(OC)cc2)c2ccccc21	1	20	80*	-2	1
Cc1cccc(NC(=O)Cn2c(=O)oc3ccccc32)n1	20*	-4	0	-2	2
CCOc1ccc2noc3c2c1C(=O)c1ccccc1-3	1	-8	-3	·	-11
CCC(=O)Nc1ccc2c(c1)OC[C@H](C)N(C(=O)NC(C)C)C[C@@H](C)[C@@H](OC)CN(C)C2=O	·	·	·	11*	-5
O=C(Nc1cccc([N+](=O)[O-])c1)NC1CCCCCCC1	18*	1	-1	1	-1
Cc1cccc(C(=O)N(Cc2nc3ccccc3c(=O)[nH]2)C2CCCC2)c1	-4	23	-1	0	·
COc1cc(/C=C(\C#N)c2nc3ccc(C)cc3[nH]2)cc([N+](=O)[O-])c1O	30*	-6	0	1	·
CC(=O)Nc1ccc(N2CCCCC2)cc1	-2	-3	i	·	1
CCc1cccc(OCCn2nc(C(=O)O)c3ccccc3c2=O)c1	-2	3	-1	2	·
CCCCC(=O)NNC(=S)NC(=O)c1ccc(C)cc1	-1	8	4	2	·
CCNC(=O)C[C@H]1CC[C@@H]2[C@H](COc3ccc(NC(C)=O)cc3C(=O)N2C)O1	·	·	·	12*	-4
CCOc1ccc(N2C(=O)CC(N3CCN(c4ccc(C(=O)c5ccncc5)cc4)CC3)C2=O)cc1 (stereo not given)	-3	82*	i	·	-2
COc1ccc2c3c([nH]c2c1)[C@H](CO)N(C(C)=O)CC31CN(C(=O)Nc2ccc(F)cc2)C1	·	·	·	1	·
C/C(=N\NC(N)=O)c1ccccc1	-4	-11	i	1	·
CC(C)CC1NC(=O)c2cc3ccccc3cc2-n2c1nc1cc(Cl)ccc1c2=O (stereo not given)	-2	54*	i	0	0
O=C(C1CCC1)N1CCc2cc(S(=O)(=O)N3CCCCC3)ccc21	-1	-1	-1	-1	-1
